Measurements taken from PubChem BioAssay AID624330 (Southern Research Specialized Biocontainment Screening …, 2012).
Among all 340,000 compounds or so, about 2,100 (0.62%) were called active.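 How the source made its calls: active means first-screen hits whose inhibition reached a set limit at any dose in the follow-up dose series; inconclusive means inhibition above the set first-screen limit but never retested; inactive means the rest.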 These entries were drawn from the full list. Potency and affinity values are given separately.

molecular target: Rac GTPase-activating protein 1 (Homo sapiens) (UniProt Q9H0H5); assay: MgcRacGAP GTPase-activating activity inhibitors, confirmation, biochemical, ADP Hunter fluorescence, primary and confirmatory (AID 624330); conditions: MgcRacGAP-stimulated Rac1 GTP hydrolysis, at 30 µM, stronger effect = higher value, GST-tagged Rac1 F28L mutant substrate;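 further: fluorescence reports GDP produced by GAP-driven GTP hydrolysis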
Sequence (Q9H0H5 whole entry, looked up): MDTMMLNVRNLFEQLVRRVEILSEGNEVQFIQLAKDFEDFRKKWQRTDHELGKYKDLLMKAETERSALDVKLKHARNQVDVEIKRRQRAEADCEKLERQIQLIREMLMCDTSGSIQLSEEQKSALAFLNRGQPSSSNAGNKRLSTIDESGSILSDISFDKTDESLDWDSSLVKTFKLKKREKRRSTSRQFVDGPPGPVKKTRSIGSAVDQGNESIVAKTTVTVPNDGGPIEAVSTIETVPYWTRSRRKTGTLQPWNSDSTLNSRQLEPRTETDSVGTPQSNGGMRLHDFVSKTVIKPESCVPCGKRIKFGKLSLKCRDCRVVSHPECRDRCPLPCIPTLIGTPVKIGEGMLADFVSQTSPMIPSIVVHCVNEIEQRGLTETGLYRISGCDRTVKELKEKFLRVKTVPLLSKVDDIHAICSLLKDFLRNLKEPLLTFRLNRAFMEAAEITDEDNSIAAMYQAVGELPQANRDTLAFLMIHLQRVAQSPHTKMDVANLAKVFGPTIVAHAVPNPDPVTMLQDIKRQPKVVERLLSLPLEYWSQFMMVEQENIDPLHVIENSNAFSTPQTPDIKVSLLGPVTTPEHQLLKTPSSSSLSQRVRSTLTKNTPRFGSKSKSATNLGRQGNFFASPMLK

inhibition, inactive:
COc1ccc(Cl)cc1NC(=O)C1Cc2cc(S(=O)(=O)N3CCCC3)ccc2N1C(C)=O (centres undefined) 2.38%
COc1ccc(CCNC(=O)COC(=O)CCC(=O)c2cccs2)cc1OC 3.28%
COc1cccc(S(=O)(=O)NCc2ccc(C(=O)NCc3ccco3)cc2)c1 13.6%
Cc1ccc(Cl)cc1NC(=S)N1CCC(c2ccccc2)C1 (centres undefined) 7.04%
COc1ccccc1N1CCN(Cc2ccc(OC)c(OC)c2OC)CC1 28.2%
COc1ccc(OC)c(CN2CCN(c3ccccc3OC)CC2)c1 19.8%
COc1ccc(OC)c(CN2CCSCC2)c1 36.4%
COc1ccc(CN2CCC(N3CC(C)OC(C)C3)CC2)c(OC)c1 (centres undefined) 29.1%
COc1ccc2oc(=O)cc(CN3CCN(Cc4ccc(OC)c(OC)c4OC)CC3)c2c1 11.2%
COc1ccc(CN2CCC(n3nccc3NC(=O)C3CC3)CC2)c(OC)c1OC 8.32%
COc1ccc(CN2CCN(c3ccc(F)cc3)CC2)c(OC)c1OC 8.37%
COc1ccc(OC)c(CN2CCN(Cc3cc(OC)c(OC)c(OC)c3)CC2)c1 -7.74%
O=C(c1ccccc1F)N1CCN(c2ccc([N+](=O)[O-])c(NCC3CCCO3)c2)CC1 (centres undefined) 11.1%
COc1ccc(CCNC(=O)C2CCCN2C(=O)Nc2ccc(F)cc2)cc1OC (centres undefined) 7.58%
O=C(CSc1nnc(NC(=O)C2CC(=O)N(c3ccccc3)C2)s1)NCC1CCCO1 (centres undefined) 8.28%
CN(Cc1ccccc1)c1ncc(C=O)s1 11.2%
CCCCC(=O)Nc1ccccc1CC 7.96%
C=CCN1C(=O)CS/C1=N\N=C\c1cccc([N+](=O)[O-])c1 5.94%
CCCCNS(=O)(=O)c1ccc2nc(SCC(=O)Nc3ccccc3Cl)[nH]c2c1 9.77%
CCOc1ccc(NC(=S)N2CCN(C/C=C/c3ccccc3)CC2)cc1 6.87%
Cn1c(=O)n(C)c2cc(NC(=O)CSc3ccccc3)ccc21 6.1%
Clc1ccc(OCCCCCN2CCOCC2)cc1 -5.93%
CSc1ccc(CN2CCC(N3CCC(C(=O)NC4CC4)CC3)CC2)cc1 -3.51%
COc1ccc(CN2CCN(C(=O)c3ccccc3F)CC2)c(OC)c1OC -1.41%
CSc1ccc(CN2CCC(Cc3ccccc3)CC2)cc1 15%
CCOC(=O)Cc1csc(NC(=O)c2c(C)noc2C)n1 7.91%
CCC1=C2CC[C@H]3C(=O)N(C)C(=O)[C@H]3[C@H]2[C@@]2(Cc3ccccc3)C(=NCCOC)OC(=O)N2C1=O 10.6%
C/C(=N\NC(=O)c1nnn(-c2nonc2N)c1CN1CCCCCC1)c1ccc(Br)cc1 -3.03%
CC(Oc1ccc(F)cc1)C(=O)N(Cc1ccccc1)c1c(N)n(Cc2ccccc2)c(=O)[nH]c1=O (centres undefined) 3.15%
CCOC(=O)Nc1ccc(Oc2ccccc2)cc1 1.24%
CCOC(=O)Nc1ccc(C(N)=O)cc1 10%
Cc1ccccc1NC(=O)COc1coc(CN2CCN(Cc3ccccc3)CC2)cc1=O 3.8%
N#Cc1ccc(-c2ccccc2)nc1Sc1ccc(F)cc1 3.11%
Cc1c(/C=N\NC(=O)C2(C)CC2(Cl)Cl)cnn1C (centres undefined) 2.13%
CCOc1cc(/C=C2/C(=O)N(c3ccccc3)N=C2C)ccc1OC(=O)c1cccs1 15.2%
CC(=O)Oc1ccc(/C=C2/C(=O)N(c3ccccc3)N=C2C)cc1 25%
COc1ccc(C(=O)c2coc3ccc(O)c(CN4CCCC4)c23)cc1 8.22%
CN1C2CCC1/C(=C\c1ccccc1)C(=O)/C2=C\c1ccccc1 12.8%
CN1C2CCC1/C(=C\c1ccccc1F)C(=O)/C2=C/c1ccccc1F 7.33%
Cc1ccc(S(=O)(=O)N2CCCCC2)cc1NC(=O)c1c(-c2ccccc2)noc1C 0.74%
O=C(COC(=O)C1CCCCC1)Nc1ccc(S(=O)(=O)N2CCOCC2)cc1 -2.69%
CCCC(c1nnnn1CCOC)N(Cc1cc2cc(C)c(C)cc2[nH]c1=O)CC1CCCO1 (centres undefined) 1.47%
COc1cc(OC)c(CN2CCCCCCC2)cc1Br 14.3%
COc1cc(Br)c(CN2CCCN(C)CC2)cc1OC 5.08%
COc1ccc(CN2CCCCCC2)c(C)c1C 11.4%
COc1ccc(CN2CCSCC2)c(OC)c1C 28.9%
CC(=O)N1CCSc2ccc(S(=O)(=O)Nc3ccc(C)cc3)cc21 8.81%
CC(C(=O)Nc1ccccc1-c1ccccc1)N1CCCCC1 (centres undefined) 0.68%
CN1CCN(C(=O)CCC(=O)c2ccc(F)cc2)CC1 7.21%
COc1ccc(CN2C(=O)c3ccccc3C2=O)cc1 -0.09%
COc1ccc(NC(=O)c2ccc3c(c2)C(=O)N(Cc2cccnc2)C3=O)cc1 9.43%
CC1S/C(=N/N=C/c2cccs2)NC1=O (centres undefined) -9.62%
O=[N+]([O-])c1ccccc1Nc1ccccc1 5.61%
Nc1ccc(Nc2ccc([N+](=O)[O-])cc2[N+](=O)[O-])cc1 25.4%
O=[N+]([O-])c1ccccc1Nc1ccccc1[N+](=O)[O-] -9.22%
Nc1cc([N+](=O)[O-])ccc1Nc1ccccc1 15.2%
CCCCOc1ccccc1N1CCN(CCCN2C(=O)C3CCCN3C2=O)CC1 (centres undefined) 9.54%
Cc1c2cnn(CC(=O)NCCCN3CCCCC3C)c(=O)c2c(C)n1Cc1ccccc1 (centres undefined) 8.86%
O=C1CCc2ccccc2N1 3.09%
Clc1ccc2c(c1)Nc1ccccc1CC2 9.56%
CCn1c(COc2ccc(=O)n(-c3ccccc3)n2)nnc1SC 7.04%
COc1cccc2c1C(=O)c1c(O)c3c(c(O)c1C2=O)CC(O)(C(C)=O)CC3OC1CC(O)C(O)C(C)O1 (centres undefined) 11.6%
C/C(=N\NC(=O)c1ccc(Cl)c(Cl)c1)c1cccc(NC(=O)C(C)C)c1 10%
COc1cccc2c1C(=O)c1c(O)c3c(c(O)c1C2=O)CC(O)(C(C)=O)CC3OC1CC(N(C)C)C(O)C(C)O1 (centres undefined) 16.8%
COc1cccc2c1C(=O)c1c(O)c3c(c(O)c1C2=O)CC(O)(C(=O)CO)CC3OC1CC(N(C)C)C(O)C(C)O1 (centres undefined) 20.6%
CCCCC(=O)OCC(=O)C1(O)Cc2c(O)c3c(c(O)c2C(OC2CC(NC(=O)C(F)(F)F)C(O)C(C)O2)C1)C(=O)c1c(OC)cccc1C3=O (centres undefined) 6.09%
COc1cccc2c1C(=O)c1c(O)c3c(c(O)c1C2=O)C[C@](O)(C(C)=O)C[C@H]3O[C@@H]1C[C@@H](N)[C@@H](O)[C@@H](C)O1 21.3%
CCCn1c2c(c(O)c(C(=O)NCc3ccccc3)c1=O)CCCC2 0.77%
COCCCN(C(=O)CSCC(=O)Nc1ccc(C)cc1)c1c(N)n(Cc2ccccc2)c(=O)[nH]c1=O 8.76%
COc1cc(NC(=O)CN2C(=O)NC(CC(C)C)C2=O)cc(OC)c1OC (centres undefined) 6.04%
CC1(C)C(=O)Nc2ccccc2N1C(=O)CN1C(=O)NC(CCc2ccccc2)C1=O (centres undefined) 2.92%
Cc1cc(C)cc(NC(=O)COC(=O)CCCNC(=O)c2ccc(Cl)cc2)c1 3.85%
COc1ccc(CCNC(=O)c2ccc(N3CCCC3=O)cc2)cc1OC 12.5%
COc1ccc(-c2nnn(CC(=O)N(CC(=O)NCCC(C)C)c3ccccc3)n2)cc1OC 1.41%
Oc1ccc(-c2[nH]ncc2-c2ccc(Br)cc2)c(O)c1 26.8%
COc1ccc(-c2[nH]ncc2-c2ccc(Cl)cc2)c(O)c1 11.8%
CC(C)(C)c1ccc(C(=O)N/C(=C\c2ccco2)C(=O)Nc2ccccc2C(=O)O)cc1 7.9%
C[C@H](NC(=O)C1CCN(S(=O)(=O)c2ccccc2)CC1)C(=O)NC1CC1 4.17%
O=C(NCc1ccc2c(c1)OCO2)c1cc(-c2ccccc2)c(N2CCOCC2)s1 11.5%
COc1ccc(N2CCN(C(=O)C3=NNC(=O)CC3)CC2)cc1 4.93%
COc1ccc(C(=O)C2CCCN(C(=O)CCC3=NNC(=O)CC3)C2)c(C)c1 (centres undefined) -12.3%
O=C1CCC(C(=O)N2CCCC(Nc3ccc(F)cc3)C2)=NN1 (centres undefined) 13.7%
Cc1ccc(NC2CCCN(C(=O)CCC3=NNC(=O)CC3)C2)cc1C (centres undefined) 11.1%
O=C(O)c1ccc(S(=O)(=O)N(Cc2ccc(F)cc2)C2CCCCC2)cc1 7.41%
O=C(Nc1ccc(N2CCOCC2)nc1)c1ccc(F)cc1 3.12%
COc1ccc2cc(/C=N/NC(=O)c3c(Cl)cnn3C)c(Cl)nc2c1 3.85%
COc1cccc(/C=N/Nc2ncnc(Cl)c2N)c1O 7.43%
COc1ccc(/C=N/Nc2ncnc(Cl)c2N)cc1OC 9.22%
Nc1c(Cl)ncnc1N/N=C/c1cccnc1 -0.02%
Nc1c(Cl)ncnc1N/N=C/c1cccc(O)c1 -2.65%
Cc1ccc(/C=N/Nc2ncnc3nc[nH]c23)cc1 11.9%
Clc1ccc(/C=N/Nc2ncnc3nc[nH]c23)cc1 19.8%
Nc1c(Cl)ncnc1NCCO 12.3%
Cc1ccc(CCNc2ncnc(Cl)c2N)cc1 6.24%
